Compound activity (PubChem BioAssay)
HT1080 IDH1KD tx = toxicity to HT-1080 IDH1 knockdown cells (counter line). HT-1080 IDH1 knockdown viability, ATP luminescence, 48 h. actives 2% (n = 360,000). Potency, µM (doses to about 46.1 µM), without a hit: top-dose activity, negative = toxicity, hits mostly cytotoxic;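 also: potency is read from the fitted curve at half-maximal effect; 0% = DMSO wells and -100% = cell-free medium wells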
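In this qHTS, HT-1080 cells depleted of IDH1 are exposed for 48 h at 37 °C to compound titrations. Toxicity is scored from CellTiter-Glo luminescence, with DMSO as full viability and medium alone as none.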
HT1080-NT tox = kills 2HG-producing HT-1080-NT fibrosarcoma cells. AID 686970. Potency, µM (titrated, usually from 46.1 µM), for inactives: top-dose activity, negative = less viability, usual class: cytotoxic. HT-1080-NT fibrosarcoma viability, CellTiter-Glo ATP luminescence, 48 h. actives 1.6% (n = 360,000);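 also: NT is the 2HG producing partner of a matched IDH1 knockdown line; potency is read from the fitted curve at half-maximal effect; 0% = DMSO-treated cells and -100% = media-only wells without cells; nearly all actives have a fitted effect of over 55% in size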
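750 cells/well, RPMI + 5% FBS; 2 h settle, compound pin-transfer, 48 h at 37 degrees C. CellTiter-Glo 10 min RT, luminescence. Normalized to DMSO and media-only wells.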
IL1B secr inh = blocks inflammasome-driven IL-1 beta release; THP-1 LPS/ATP IL-1B secretion, AlphaLISA, 16 h; stronger effect = lower value; actives 4.7% (n = 360,000); AID 743279; activity change, % at 57.5 µM; in the data active = activity change below about -50%; inconclusive = mostly about -30% to -49%
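Secreted IL-1B measured by AlphaLISA bead assay after 16 h compound exposure of THP-1 cells; compounds (final up to 57.5 uM) added 1 h before LPS (250 ng/mL) and ATP (1.25 mM) stimulation; lower signal means less secretion.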
uPA surface inh = cell surface uPA generation inhibition; cell surface uPA generation assay, qHTS; Potency, µM (series often up to 38.3 µM), for inactives: top-dose activity change, negative = inhibition, usual class: inhibitors; actives 0.31% (n = 330,000); AID 540303; active = well fitted inhibition curve with a large enough effect; inconclusive = small, poorly fitted or top-dose-only effect; inactive = no such curve, though single readings can be large or run the other way; tested in mouse RAW 264.7 cells; also: potency is read from the fitted curve at half-maximal effect; nearly all actives have a fitted effect of over 55% in size
DT40 TDP1 CPT = growth inhibition of DT40 Tdp1-/-;hTDP1 cells with camptothecin (screen for TDP1 inhibitors); Potency, µM (titrated, usually from 46.2 µM), for the others: top-dose activity change, negative = growth inhibition, actives largely listed as inhibitors; AID 686979; chicken DT40 Tdp1-/-;hTDP1 cells + 20 nM CPT, ATP luminescence, 48 h; actives 12% (n = 420,000); also: potency is read from the fitted curve at half-maximal effect; nearly all actives have a fitted effect of over 55% in size
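Cell growth measured by CellTiter-Glo luminescence after a minimum 48 h, 37 C compound exposure with 20 nM CPT in Tdp1-knockout DT40 cells stably expressing hTDP1, seeded 400/well; qHTS titration format.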
TDP1 cell noCPT = qHTS for Inhibitors of human tyrosyl-DNA phosphodiesterase 1 (TDP1): qHTS in cells in absence of CPT | Potency, µM (doses to about 46.2 µM), without a hit: top-dose activity change, negative = growth inhibition, most hits filed as inhibitors | AID 686978, 2013 | actives 15% (n = 420,000) | DT40 Tdp1-/- hTDP1 cells, no CPT, ATP luminescence, 48 h; also: potency is read from the fitted curve at half-maximal effect; nearly all actives have a fitted effect of over 55% in size
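No-CPT arm: Tdp1-/-;hTDP1 DT40 cells (400/well) plus compounds, incubated ≥48 hr at 37 °C. Readout CellTiter-Glo luminescence.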
Active calls of the source: *; ? = inconclusive; / = no result given; ! = not confirmed by another sample. In the library only some 19% were active in any assay of this set; here they are far more common. Unless noted, calls follow the shape of the dose curve; as a rule, active = well fitted curve in the direction sought with a large enough effect; inconclusive = small, poorly fitted or top-dose-only effect, or another doubt; inactive = no such curve, though single readings can be large; an effect the other way counts as inactive or inconclusive. Unless noted, % is scaled to controls: 0 for no effect and ±100 for the full control effect.

SMILES	HT1080 IDH1KD tx	HT1080-NT tox	IL1B secr inh	uPA surface inh	DT40 TDP1 CPT	TDP1 cell noCPT
COc1cc(C(=O)N2CCCN(C)CC2)cc(OC)c1C	17%	22%	-20	-3%	-3%	5%
Clc1ccc(N2CCN(/N=C/c3ccncc3)CC2)cc1	-17%	-11%	?	-3%	23µM*	?
NC(=O)C1CCN(CC(=O)N2N=CCC2c2ccccc2)CC1 (configuration not stated)	6%	12%	-12	11%	15%	-15%
OC(Br)C(O)C(O)N1CCCc2ccccc21 (configuration not stated)	/	/	/	/	-2%	-7%
COc1ccc(C(CC(=O)NCc2ccccc2Cl)N2Cc3ccccc3C2=O)cc1OC (configuration not stated)	/	/	/	/	-27%	?
O=C(N/N=C/c1cc(Cl)cc([N+](=O)[O-])c1O)C1CC1	-11%	-20%	98	-2%	-10%	-28%
N/C(=N\OC(=O)N1c2ccccc2Sc2ccccc21)c1ccccc1	-13%	-8%	-11	-15%	?	?
COC(=O)C[C@H]1c2ccccc2S(=O)(=O)N1c1ccc(N(C)C)cc1	/	/	/	/	?	10µM*
CN(C)CCN=Cc1c(O)n(-c2ccc(S(=O)(=O)N3CCOCC3)cc2)c(=O)c2ccccc12	-1%	-1%	-18	-5%	-3%	-13%
Cc1c(Cl)cccc1NC(=O)CC(c1ccc(F)cc1)N1Cc2ccccc2C1=O (configuration not stated)	/	/	/	/	23µM*	21µM*
Cc1cccc(CNc2ccnc(-c3ccccc3C(F)(F)F)n2)c1	/	/	/	/	18µM*	?
CCCCc1ccc(CC(=O)NO)cc1	/	/	/	/	-19%	?
CCCCNc1c(-c2ccc(OC)c(SC(C)CC)c2)nc2ccc(C)cn12 (configuration not stated)	?	21µM*	-100*!	?	18µM*	18µM*
NC(=O)c1ccc(-c2ccc(N3C(c4ccsc4)=Cc4ccc(F)cc4C3CC(=O)c3ccco3)cc2)cc1 (configuration not stated)	?	?	-14	/	?	?
O=C(O)c1ccc(CNC(=O)C23CC4CC(CC(C4)C2)C3)cc1	13%	18%	8	-1%	-2%	-7%
O=C(O)/C=C/C(=O)NCc1cn(-c2ccccc2)nc1-c1cccc(Br)c1	-14%	-18%	-58*	0%	2%	-2%
O=C(c1cnccn1)N1CCC2(CC1)CCN(c1ncccn1)CC2	/	/	/	/	-6%	-9%
CCOc1ccc(/C=N/NC(=O)c2ccccc2NC(=O)c2ccc(OC)cc2)cc1	-17%	-22%	18	-11%	?	?
COc1ccccc1C(=O)Nc1ccc2c(c1)nc(CN1CCCCC1)n2C	16%	15%	-16	0%	?	23µM*!
C#CCN[C@@H]1CCc2ccccc21	/	/	/	/	2%	-6%
O=C(c1ccccc1)c1ccccc1C(=O)c1ccccc1	-13%	-10%	-1	4%	?	18µM*
CCOc1ccc(NC(=O)CSC2=Nc3ccccc3C3=NC(CC(=O)NCc4ccco4)C(=O)N23)cc1 (configuration not stated)	/	/	/	/	15µM*	23µM*
COc1ccc(NS(=O)(=O)c2cccc(C(=O)NCC(c3ccccc3OC)N3CCCC3)c2)cc1 (configuration not stated)	-2%	-3%	-22	-1%	?	?
CCCNc1nc(-c2ccccc2)c(C(=O)OCC)cc1C#N	?	?	23	-11%	2.9µM*	2.9µM*
COc1ccccc1N/C(N)=N/c1nc(CSc2ccc(C)cc2)cc(=O)[nH]1	-23%	-11%	87	-8%	18µM*	7.3µM*
